Source: the supplement of paper PMC9950053
Structures can show the parent of a compound that is named as a salt.

Tested on: Danio rerio larvae (5 dpf)
Test: startle (activity period 16 minus period 15, 20-s interval sound) minus DMSO control (percentage points); higher = stronger startle response than DMSO larvae
Conditions: 10 µM; exposure time: 3 h pre-incubation + 3 h imaging
Description: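 Wild-type 5 dpf zebrafish larvae (n=48 per drug, 96-well plates, 28.5 °C) were exposed to Tocris FDA-approved library compounds at 10 µM (0.1% DMSO) for 3 h before and 3 h during imaging. Images were taken every 6 s during visual (moving coloured lines) and acoustic stimuli, and larvae were tracked with the DeepLabCut-based Z-LaP Tracker. Each behavioural measure is the treated-group mean minus the DMSO vehicle control mean (n=844), in percentage points. This mapping covers compounds with 4-character plate codes.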

SMILES	startle
CC(C)C[C@H]1C(=O)N2CCC[C@H]2[C@]2(O)O[C@](NC(=O)[C@@H]3C=C4c5cccc6[nH]c(Br)c(c56)C[C@H]4N(C)C3)(C(C)C)C(=O)N12 [Bromocriptine mesylate]	-8.86
O=c1[nH]c2ccccc2n1C1CCN(CCCC(c2ccc(F)cc2)c2ccc(F)cc2)CC1 [Pimozide]	0.33
N[C@@H]1C[C@H]1c1ccccc1 [Tranylcypromine hydrochloride]	-9.63
C=CCN1C[C@H](C(=O)N(CCCN(C)C)C(=O)NCC)C[C@@H]2c3cccc4[nH]cc(c34)C[C@H]21 [Cabergoline]	-9.97
CCN(C)C(=O)Oc1cccc([C@H](C)N(C)C)c1 [Rivastigmine tartrate]	5.22
CC(O)(CS(=O)(=O)c1ccc(F)cc1)C(=O)Nc1ccc(C#N)c(C(F)(F)F)c1 (stereo unspecified) [Bicalutamide]	0.428
C=C1C[C@@H]2[C@H](CC[C@]3(C)C(=O)CC[C@@H]23)[C@@]2(C)C=CC(=O)C=C12 [Exemestane]	1.86
CN1C[C@H](C(=O)N[C@]2(C)O[C@@]3(O)[C@@H]4CCCN4C(=O)[C@H](Cc4ccccc4)N3C2=O)C[C@@H]2c3cccc4[nH]cc(c34)C[C@H]21 [Dihydroergotamine mesylate]	6.26
COc1cc2c(cc1OC)C1CC(=O)C(CC(C)C)CN1CC2 (stereo unspecified) [Tetrabenazine]	-4.98
Cc1cccc([C@H](C)c2c[nH]cn2)c1C [Dexmedetomidine hydrochloride]	9.98
CC[C@@H](C(N)=O)N1CCCC1=O [Levetiracetam]	1.63
